# Results with a measured potency or affinity are listed apart.
# Target: Potassium voltage-gated channel subfamily KQT member 2 (Rattus norvegicus) (UniProt O88943)
# Assay: KCNQ2 channel potentiators, dose response, mechanism study for KCNQ2 potentiator project, cell-based, automated electrophysiology (AID 2603)
# Details: KCNQ2-CHO cells, automated patch clamp current potentiation; at 30 µM (top of the series)
# Chain of Potassium voltage-gated channel subfamily KQT member 2 (Rattus norvegicus) (O88943 whole entry, looked up): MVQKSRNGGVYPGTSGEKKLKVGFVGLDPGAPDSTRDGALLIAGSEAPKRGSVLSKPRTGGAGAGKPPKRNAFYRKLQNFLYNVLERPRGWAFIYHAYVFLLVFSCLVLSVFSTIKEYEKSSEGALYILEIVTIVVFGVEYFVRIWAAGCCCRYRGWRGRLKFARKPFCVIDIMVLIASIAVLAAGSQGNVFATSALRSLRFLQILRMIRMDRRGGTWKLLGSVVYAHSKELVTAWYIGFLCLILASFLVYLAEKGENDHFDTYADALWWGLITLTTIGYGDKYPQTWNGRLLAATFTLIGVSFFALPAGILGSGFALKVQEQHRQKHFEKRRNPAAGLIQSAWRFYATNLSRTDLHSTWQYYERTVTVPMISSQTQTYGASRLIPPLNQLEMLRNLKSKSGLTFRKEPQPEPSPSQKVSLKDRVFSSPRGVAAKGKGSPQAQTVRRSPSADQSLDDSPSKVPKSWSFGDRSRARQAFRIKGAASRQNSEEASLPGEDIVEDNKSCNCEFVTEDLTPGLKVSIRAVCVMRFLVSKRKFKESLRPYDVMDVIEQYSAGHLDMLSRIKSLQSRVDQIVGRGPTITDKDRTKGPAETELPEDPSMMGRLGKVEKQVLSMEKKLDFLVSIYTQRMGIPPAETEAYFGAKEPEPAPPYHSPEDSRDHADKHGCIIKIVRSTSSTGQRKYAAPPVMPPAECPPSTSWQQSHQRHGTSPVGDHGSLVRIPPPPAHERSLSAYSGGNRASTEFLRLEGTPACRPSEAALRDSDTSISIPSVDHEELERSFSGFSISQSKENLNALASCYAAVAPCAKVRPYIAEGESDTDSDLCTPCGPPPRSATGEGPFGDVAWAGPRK
smiles,measurement,value
O=c1[nH]sc2cc(F)ccc12,potentiation,102
